Assay outcomes from PubChem.
BL2 CD40 inh = CD40 pathway inhibition in BL2 cells | BL2 NF-kB luciferase reporter, CD40L-induced, 4 h | inhibition, % at 10 µM | 83,000 compounds, 0.94% hits;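 active means mean inhibition of at least 50% with a set share of replicates also reaching that level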
A number is an active result; i = inactive; [ ] = dose if it differs, or a comment. The sample as a whole holds a higher share of hits than the screen did.

SMILES	BL2 CD40 inh
c1ccc(N2CCN(c3nc4cc5c(cc4s3)OCCO5)CC2)cc1	i
CCCC#Cc1ccc2c(c1)[C@@H]1[C@@H](CCN1C(=O)C1CCCCC1)[C@@H](CO)N2	i
C[C@H](NC(=O)[C@H]1[C@H](CO)[C@H]2Cn3c(ccc(C4=CCCC4)c3=O)[C@@H]1N2C(=O)C1CC1)c1ccccc1	i
CC(=O)N(C)C[C@H]1Oc2ccccc2CC(=O)N(C)C[C@H]1C	i
O=C(NCC[C@@H]1CC[C@H](NS(=O)(=O)c2ccc(F)cc2)[C@@H](CO)O1)c1ccc2c(c1)OCO2	i
CN1CCN(c2ccccc2NC(=O)c2ccc(-c3cccc([N+](=O)[O-])c3)o2)CC1	i
C/C=C/c1ccccc1[C@@H]1[C@@H](C#N)N(C(=O)CN2CCOCC2)[C@@H]1CO	i
CC1Cc2ccccc2N1C(=O)c1cnc2n(c1=O)CCS2 (stereo not drawn)	i
COc1ccc2c3c([nH]c2c1)[C@H](CO)N(C(=O)c1ccc(F)cc1)CC31CCN(S(=O)(=O)c2cccs2)CC1	i
CCOC(=O)c1sc2ccccc2c1OC(=O)c1ccccc1OC	64
CCS(=O)(=O)N(C)[C@H]1c2cc(C#N)ccc2OC(C)(C)[C@@H]1O	i
COC(=O)c1ccccc1-c1c2ccc(=N)cc-2oc2cc(N)ccc12	49
COc1ccc(NC(=O)N(C)C[C@H]2Oc3ccc(NS(=O)(=O)c4ccc(Cl)cc4)cc3C(=O)N([C@H](C)CO)C[C@H]2C)cc1	i
CCC(=O)N1[C@H](CO)[C@@H](c2ccc(C3=CCCCC3)cc2)[C@@H]1CN(C)C(C)=O	i
CN1C(=O)c2cc(NC(=O)Nc3ccccc3Cl)ccc2OC[C@@H]2O[C@@H](CC(=O)O)CC[C@H]21	i
Cc1nc(-c2ccc(F)cc2)c(CC(=O)N(C)CC(=O)Nc2ccccc2C(F)(F)F)s1	i
COc1ccc(/C=N/NC(=O)c2nonc2C)cc1	64
CN1C(=O)c2cc(NC(=O)C3CCC3)ccc2OC[C@H]2O[C@@H](CC(=O)NCC3CCCCC3)CC[C@H]21	i
c1ccc2c(Nc3nc(-c4ccncc4)nc4ccccc34)cccc2c1	i
O=C(C1CCCCC1)N1C[C@@H]2[C@H](c3ccccc31)[C@H](CO)N2Cc1ccccc1Cl	i
O=C(NC(=S)/C(=C1\CCCCCN1)[N+](=O)[O-])c1ccccc1	72
COc1ccc2c3c(n(C)c2c1)[C@@H](CO)N(C(=O)c1ccc(F)cc1)CC31CN(C(=O)Nc2ccc(F)cc2)C1	i
Cc1ccc(S(=O)(=O)N[C@H]2CC[C@@H](CCn3cc(C4CCCC4)nn3)O[C@H]2CO)cc1	i
CCCCCCCCNC(=O)C(Cc1ccc(OCc2ccncc2)cc1)NC(=O)C1CCC(CN)CC1 (stereo not drawn)	i
CC(C)NC(=O)N1C[C@H]2[C@@H](c3ccccc31)[C@H](CO)N2C(=O)C1CCCC1	i
SMILES	BL2 CD40 inh
Nc1ccc2nc(N3CCOCC3)sc2c1	i
C[C@@H]1CN([C@H](C)CO)C(=O)c2cccc(NC(=O)C3CCCCC3)c2O[C@H]1CN(C)S(C)(=O)=O	i
CCOc1ncccc1C(=O)OCC(=O)Nc1ccc(Cl)cn1	i
Cc1cccc(-c2ccc([C@@H]3[C@@H](CO)N4CCCCN(S(=O)(=O)c5ccccc5F)C[C@H]34)cc2)c1	71.1[25 µM]
O=C1CC(c2ccco2)Sc2nc3ccccc3n21 (stereo not drawn)	i
COc1ccc(-c2ccc3n(c2=O)C[C@H]2[C@H](CO)[C@@H](C(=O)NCC4CC4)[C@@H]3N2S(C)(=O)=O)cc1	i
C[C@@H]1CN([C@@H](C)CO)C(=O)CCCn2cc(nn2)CO[C@@H]1CN(C)S(=O)(=O)c1cccc(C#N)c1	i
Cc1[nH]c2ccccc2c1CCO	i
COc1ccc2c3c(n(C)c2c1)[C@@H](CO)N(C(=O)Nc1ccc(F)cc1)CC31CN(Cc2ccccc2F)C1	58[25 µM]
C[C@H](NC(=O)[C@@H]1N[C@@H]2c3ccc(-c4cccnc4)c(=O)n3C[C@@H]2[C@H]1CO)c1ccccc1	i
CCCN1[C@@H]2Cn3c(ccc(-c4cccc(F)c4)c3=O)[C@H]1[C@@H](C(=O)N(C)C)[C@@H]2CO	i
CC(=O)OCC(=O)C1(O)CCC2C3CCC4=CC(=O)CCC4(C)C3(Cl)C(O)CC21C (stereo not drawn)	62
c1ccc(-c2ccc(-c3ccccn3)nn2)nc1	52.1
C[C@H]1CN(C)C(=O)c2cc(NS(C)(=O)=O)ccc2O[C@H]1CN(C)S(C)(=O)=O	i
C[C@@H]1CN([C@@H](C)CO)C(=O)c2ccccc2-c2ccccc2CO[C@@H]1CN(C)S(=O)(=O)c1ccc(C#N)cc1	i
C[C@@H]1CN([C@@H](C)CO)C(=O)c2ccccc2-c2ccccc2CO[C@H]1CN(C)C(=O)Nc1cccc(F)c1	i
CCCn1c(NC(=O)c2cccc(S(=O)(=O)N3CCCC3)c2)nc2ccccc21	90
Cc1nc(-c2ccc(F)cc2)c(CC(=O)NCC(=O)Nc2ccc(F)c(F)c2)s1	i
